Assay outcomes from PubChem.
PrPC TRFRET – cell surface PrPC inhibition, primary TR-FRET screen | AID 720596 | P04156 | TR-FRET read-out | hit rate 0.43% among 370,000 | inhibition, % at 13.8 µM; in the data active means inhibition above about 24%; further: 0% = median of the test wells and 100% = reference compound wells
Y pestis TopoI – Y. pestis Topo-I inhibition via cleavage products. hit rate 0.064% among 360,000. activity, % at 10 µM. AID 504884. Y. pestis Topo-I cleavage product accumulation, plate reader; in the data active means activity above about 50%, passing the limit was not always enough
PrP 5UTR inh – inhibition of PrP 5' UTR reporter expression | cell-based PrP 5' UTR mRNA reporter, plate reader | inhibition, % (test concentration not listed) | hit rate 0.35% among 340,000; in the data active means inhibition above about 52%; further: 0 = median of the neutral control wells
GDH-TPI counter – inhibits GDH-TPI coupling enzymes, artifact for Mtb FBA screen; GDH-TPI coupled enzyme counterscreen, NADH absorbance; inhibition, % at 4.8 µM; hit rate 1.2% among 360,000; AID 588335; in the data active means inhibition above about 30%;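 further: 0% = DMSO wells and 100% = wells lacking the enzyme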
Mtb hypoxia rep – Mtb hypoxia fluorescent reporter inhibition; AID 1159583; hit rate 0.1% among 300,000; fluorescence inhibition, % (concentration not given with the values); M. tuberculosis hypoxia-regulated fluorescent reporter, fluorescence; in the data active means fluorescence inhibition mostly above about 23%, no sharp cut-off; inactive means mostly below about 17%
FBA Mtb inh – inhibits M. tuberculosis FBA enzyme; hit rate 2.3% among 360,000; purified M. tuberculosis FBA, fluorescence read-out; inhibition, % at 1 µM; P9WQA3; AID 588726; in the data active means inhibition above about 27%;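 further: 0% = vehicle and 100% = reference inhibitor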
PrPC confirm – cell surface PrPC inhibition, TR-FRET confirmation; shares compounds with PrPC TRFRET; cell surface PrPC level; inhibition, % at 13.8 µM; hit rate 65% among 1,500; in the data active means inhibition above about 25%
LD9 cytotox – counter-screen for PrPc inhibitors: cytotoxicity in LD9 cells; inhibition, % at 13.8 µM; hit rate 29% among 1,500; luminescence viability; AID 743201; shares compounds with PrPC TRFRET; in the data active means inhibition above about 9.5%
An asterisk follows results filed as active; . = no result given; ! = not confirmed by another sample. Rows were chosen to be rich in hits. Some 3.8% of all compounds tested hit in one or more screens of this group.

SMILES | PrPC TRFRET | Y pestis TopoI | PrP 5UTR inh | GDH-TPI counter | Mtb hypoxia rep | FBA Mtb inh | PrPC confirm | LD9 cytotox
CCc1n[nH]c(=S)n1N=C/C(C)=C\c1ccccc1 | . | . | . | . | 12 | . | . | .
CC(C)CC(NC(=O)CCCNC(=O)CCC(=O)OC1O[C@H]2OC3(C)CC[C@H]4[C@H](C)CCC(C1C)C24OO3)C(=O)O (stereo partly specified) | 28* | -5 | 2 | 7 | . | 5 | 38* | 20*
CC(C)(C)OC(=O)NCCCCC(NC(=O)c1[nH]cnc1C(=O)Nc1ccc(CNC(=O)OC(C)(C)C)cc1)C(=O)OC(C)(C)C (stereo unspecified) | . | . | . | . | 5 | . | . | .
COc1ccc(Cn2c(C)nc3c(c2=O)c2nc4ccccc4nc2n3Cc2ccco2)cc1 | 6 | 7 | -2 | 22 | . | 2 | . | .
Cc1cc(C(=O)O)cc(S(=O)(=O)NNC(=O)c2cccs2)c1C | 42* | -8 | 11 | -4 | -9 | 3 | 3 | 3
COC1=CC(=O)[C@]2(C(Cl)C[C@]34C(OC)=C(OC)C(=O)C[C@]23CCN4C)C1O (stereo partly specified) | . | . | . | . | 8 | . | . | .
O=C(O)c1ccc(N/N=C/c2ccc(-c3cc(Cl)ccc3Cl)o2)cc1 | 6 | -5 | -51 | 22 | . | 8 | . | .
CCCc1c(-c2ccc(F)cc2F)ncn1Cc1ccccc1OC | 25* | . | . | . | . | . | 7 | 9
C(=NNc1nc2ccccc2s1)c1ccccn1 | . | . | . | . | 2 | . | . | .
CCc1ccccc1N(C)S(=O)(=O)c1ccc2[nH]cc(C(=O)N3CCc4ccccc43)c(=O)c2c1 | 100* | 6 | 11 | 6 | 6 | 5 | 4 | -5
COc1cc(NC(=O)C2CCCN(S(=O)(=O)c3ccc4c(c3)CCCN4C(C)=O)C2)cc(OC)c1 (stereo unspecified) | 41* | 12 | 1 | 9 | -1 | -2 | 28* | -1
Cc1csc(NC(=O)c2cc(C)oc2C)n1 | -4 | -8 | -63 | 0 | . | 0 | . | .
CCCCNC(=O)CSc1nc(CCC)nc2ccccc12 | 46* | 13 | -14 | 3 | 3 | 0 | 59* | -6
CCOc1ccc(-n2nc3c(=S)[nH]nc(C)c3c2C)cc1 | 92* | 2 | -5 | 7 | 12 | 0 | 125* | -4
CNNC(=S)Nc1cccc(C(F)(F)F)c1 | 62* | 4 | . | -1 | 5 | 2 | -1 | -6
Cc1cc2cc(CNC(=O)c3ccc(S(=O)(=O)N4CCCCC4)cc3)ccc2[nH]1 | 29* | 5 | -2 | 9 | 0 | -4 | 12 | -5
C[C@@H]1C[C@H]2O[C@@H]2/C=C\C=C\C(=O)Cc2cc(O)cc(O)c2C(=O)O1 | 81* | . | . | . | . | . | 48* | 61*
CCOc1ccc(-n2nnc3c(=O)n(CC=Cc4ccccc4)cnc32)cc1 | . | . | . | . | 2 | . | . | .
COC(=O)c1[nH]c2c(c1C)C(=O)CC(c1ccc(OC)c(OC)c1)C2 (stereo unspecified) | 3 | -1 | 6 | -1 | 8 | 1 | . | .
S=C(Nc1ccccc1)Nc1ccc(Br)cc1 | 25* | -5 | . | 8 | 7 | 0 | 20 | 5
COC(=O)C1=C(C)N(Cc2cccc(C(F)(F)F)c2)C(=NCc2cc(OC)c(OC)c(OC)c2)NC1CCc1ccccc1 (stereo unspecified) | 31* | . | . | . | . | . | 26* | 5
Cc1c([N+](=O)[O-])c(C/C=N/O)nn1C | 33* | 3 | -8 | 20 | . | 1 | 7 | -3
COCCCn1c(N)c(C(=O)Nc2sc3c(c2C(=O)OC)CCCC3)c2nc3ccccc3nc21 | -9 | -4 | -14 | 0 | 0 | 2 | . | .
N#Cc1ccccc1NC(=O)CSc1nnc(-c2ccc(F)cc2)n1-c1ccccc1 | 38* | -1 | -2 | 7 | . | 0 | 29* | 2
COC(=O)C1=COC(OC2OC(CO)C(O)C(O)C2O)C2C(CO)=CCC12 (stereo unspecified) | . | . | . | . | 5 | . | . | .
SMILES | PrPC TRFRET | Y pestis TopoI | PrP 5UTR inh | GDH-TPI counter | Mtb hypoxia rep | FBA Mtb inh | PrPC confirm | LD9 cytotox
CCCCC(=O)NN=Cc1cc([N+](=O)[O-])ccc1N1CCOCC1 | . | . | . | . | 6 | . | . | .
Cc1nn(Cc2ccccc2)c2sc(C(=O)NCc3cccnc3)cc12 | 24* | 1 | -19 | -7 | -3 | 0 | 14 | -1
CCN1C(=O)C2C(c3ccc(-c4ccc5c(c4)OCO5)cc3)N3CCC[C@@]3(C(=O)OC)C2C1=O (stereo partly specified) | . | . | . | . | 7 | . | . | .
Cc1c(C=NNc2nc3ccccc3[nH]2)c2ccccc2n1C | . | . | . | . | -13 | . | . | .
CCCCCCSc1ccc(-c2nc3cc(C)ccn3c2NC2CCCCC2)cc1 | 3 | -8 | -11 | 6 | 1 | 7 | . | .
Cc1ccc(S(=O)(=O)N2C(c3cccc(C)c3)CC=C(C(=O)O)C2c2cccc(Cl)c2)cc1 (stereo unspecified) | . | . | . | . | 14 | . | . | .
Cc1csc(NC(=O)c2cc3c(s2)CCCC3)n1 | 26* | -2 | -9 | 21 | -12 | 3 | 20 | 7
O=C(O)COc1ccccc1C=NNC(=O)CSc1nc2ccccc2n1Cc1ccccc1Cl | . | . | . | . | 15 | . | . | .
O=C(CSc1ccc2ccccc2n1)NN=Cc1ccc(O)cc1 | . | . | . | . | 13 | . | . | .
CCN(CC)c1ccc2cc(C#N)c(=O)oc2c1 | -7 | -10 | -5 | -3 | -6 | -5 | . | .
CC(C)c1nc(SCC(=O)Nc2nc3c(s2)CCCC3)c2ccccc2n1 | 60* | 1 | -9 | 5 | -7 | 0 | 75* | -1
COc1ccc(-c2cn3cccnc3n2)cc1NS(=O)(=O)c1ccccc1 | -7 | -2 | -18 | 14 | 9 | 15 | . | .
C=CCNc1nc(N)c([N+](=O)[O-])c(NCc2ccccc2)n1 | . | 1 | 4 | 20 | 7 | -1 | . | .
O=C(Nc1ccc(OC(F)F)c(Cl)c1)Nc1ccc2c(c1)OCO2 | 29* | 2 | -51 | 9 | -11 | 2 | 22 | 3
CN(C)S(=O)(=O)c1ccc(N2CCCC2)c(C(=O)Nc2nccs2)c1 | 52* | 7 | 4 | 13 | 5 | 0 | 54* | -5
CC(C)C(CO)Nc1nc(Nc2ccc(Cl)c(C(=O)O)c2)c2ncn(C(C)C)c2n1 (stereo unspecified) | . | . | . | . | 14 | . | . | .
O=C(CSc1ccc2ccccc2n1)N/N=C/c1ccc(O)cc1 | 25* | -16 | -10 | 21 | . | -5 | 23 | 1
O=C(N/N=C/c1ccc(F)c(F)c1)c1cc2c(s1)-c1ccccc1CC2 | 3 | -6 | -26 | 13 | . | 3 | . | .
Cc1ccc(-n2nc3c(SCCN4CCOCC4)nnc(C)c3c2C)cc1 | 33* | 25 | 1 | 14 | 0 | 0 | 56* | -4
Cn1ncc(Br)c1C(=O)NN=Cc1ccc(OS(=O)(=O)c2ccccc2)cc1 | . | . | . | . | 2 | . | . | .
CNC(=S)/N=C/NOCc1ccc(Cl)cc1Cl | 36* | -11 | -31 | 1 | . | -2 | 45* | 35*
Cc1ccccc1NC1=NCC(c2ccc([N+](=O)[O-])cc2)S1 (stereo unspecified) | 46* | -11 | -32 | 2 | 3 | -2 | 44* | 2
